NS1 function inh – blocks influenza NS1 protein function; Potency, µM (doses to about 46.1 µM); 270,000 compounds, 0.4% hits; AID 2326; note: actives are rising curves; nearly all actives have a fitted effect of over 50% in size
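Recovery from NS1-induced slow growth read by OD600 in budding yeast switched to galactose assay medium (pH 6.0, -URA) at 1:100 dilution. Compound 23 nl per well; the matching strain lacking NS1 serves as control.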
Pf growth 96h – P. falciparum growth inhibition at 96 hours. Potency, µM (highest dose often 28.7 µM), actives largely listed as inhibitors. 320,000 compounds, 6.9% hits. P. falciparum luciferase reporter growth, 96 h; active = well fitted inhibition curve with a large enough effect; inconclusive = small, poorly fitted or top-dose-only effect, or another doubt; inactive = no such curve, though single readings can be large or run the other way
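Infected RBCs, 2% Hct / 0.05% parasitemia final; luciferase-reporter P. falciparum; cpd 96 h, 37 C, 5% CO2; luciferase detection reagent; luminescence.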
SARS PLP yeast – inhibitors of SARS-CoV papain-like protease in yeast; 330,000 compounds, 0.19% hits; AID 485353; Potency, µM (top dose mostly 32.9 µM), usual class: activators; S. cerevisiae expressing SARS-CoV PLpro, growth rescue; note: nearly all actives have a fitted effect of over 55% in size
Pf growth 48h – P. falciparum growth inhibition at 48 hours (one generation); Potency, µM (top dose mostly 28.7 µM), usual class: inhibitors; 310,000 compounds, 5.9% hits; P. falciparum luciferase growth in erythrocytes, 48 h; active = well fitted inhibition curve with a large enough effect; inconclusive = small, poorly fitted or top-dose-only effect, or another doubt; inactive = no such curve, though single readings can be large or run the other way
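Compounds are pin-transferred into medium, infected erythrocytes (2% hematocrit, 0.1% parasitemia final) are added, and plates sit one parasite generation at 37 C in 5% CO2. Detection reagent is then added and luminescence measured.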
Numbers stand for hits; 0 = inactive; ? = inconclusive; - = not tested or not shown; ! = not confirmed by another sample; [ ] = remark or other dose. An excerpt weighted towards active compounds, which were near 10% of everything screened. Unless noted, calls come from the whole dose curve.

SMILES | NS1 function inh | Pf growth 96h | SARS PLP yeast | Pf growth 48h
CCN(CC)c1ccc(/C=N/NC(=O)c2cccc(S(=O)(=O)Nc3ccccc3OC)c2)c(O)c1 | 0 | 12µM | 1.8µM | 9.3µM
Cc1nc2ccccc2n1C1CCN(CC(=O)NCc2ccc(F)cc2)CC1 | 0 | 5.9µM | 0 | ?
Cc1ccc(NC(=O)CSc2nnc(COc3ccc(C#N)cc3)n2-c2ccccc2)cc1C | 0 | 10.4µM | 0 | ?
COc1ccc(C2CC(c3cccs3)=NN2C(=O)CSC2=NN3CCCC(=O)N=C3S2)cc1 (stereo not drawn) | 0 | 2.6µM | 0 | 10µM
Cn1c(-n2c(CCCN3C(=O)c4ccccc4C3=O)nc3ccccc3c2=O)nc2ccccc21 | 0 | 0 | 0 | 0
CCC(=O)OC1(C(=O)CCl)[C@@H](C)C[C@H]2[C@@H]3CCC4=CC(=O)C=C[C@]4(C)[C@@]3(F)[C@@H](O)C[C@@]21C (stereo partly drawn) | - | 5.2µM | - | 2.3µM
Cc1ccc(N2CC(C(=O)OCc3nnc(-c4ccccc4)o3)CC2=O)cc1 (stereo not drawn) | - | 0 | 0 | 0
O=C(CSc1nnc(CNC(=O)c2cccs2)o1)Nc1ccc(Cl)cc1 | 0 | 10.4µM | ? | 0
CCCNCC(O)COc1ccccc1C(=O)CCc1ccccc1 (stereo not drawn) | 0 | 3.29µM! | 0 | 1.17µM
CCOc1ccc(S(=O)(=O)N(C)CC(=O)NC2CC2)cc1 | 0 | 0 | 0 | ?
CCc1cc(-c2n[nH]c(C)c2-c2nc3ccccc3n2C)c(O)c(CN2CCN(C)CC2)c1O | 0 | 0 | 0 | 12µM
O=C(COc1ncnc2ccccc12)c1ccc(Cl)cc1 | 0 | 0 | 0 | 0
CSc1ccccc1NC(=O)Nc1cccc(Cl)c1 | 0 | - | 0 | 0
CC(=O)c1ccc(C(=O)N2CCc3c([nH]c4ccccc34)C2c2cccc(C)n2)s1 (stereo not drawn) | 0 | 13µM | 0 | ?
CCO[C@@H]1OC(C(=O)N2CCN(Cc3ccccc3)CC2)=C[C@H](c2cn(C(C)=O)c3ccccc23)[C@H]1CCCO | 0 | 8.28µM | 0 | 8.28µM
CCNC(=O)C(=O)NCC(c1cccs1)S(=O)(=O)c1ccc(C)cc1 (stereo not drawn) | ? | 4.15µM | 0 | 0
CCN(Cc1nc2cc(Cl)ccc2c(=O)[nH]1)C(=O)C1CC(=O)N(c2cccc3ccccc23)C1 (stereo not drawn) | - | ? | 0 | 10µM
CCOC(=O)C1(CCOc2ccccc2)CCN(Cc2cccc(-n3cccn3)c2)CC1 | 0 | 10µM | 0 | ?
CCCCc1nnc(NC(=O)C2CCN(c3ncnc4sc(C)c(C)c34)CC2)s1 | - | ? | 0 | ?
COc1cccc(CN(C)C(=O)CSCC(=O)Nc2cccc(C)c2)c1OC | - | ? | 0 | ?
CCO[C@H]1OC(C(=O)N2CCN(Cc3ccccc3)CC2)=C[C@@H](c2ccc(C(F)(F)F)cc2)[C@@H]1CCCO | 0 | 1.47µM | 0 | ?
COc1ccccc1NC(=O)C(C)OC(=O)CCSc1ccc(F)cc1 (stereo not drawn) | - | 0 | 0 | 0
Cc1ccc(C)c(S(=O)(=O)N2CCN(C(=O)c3cc(-c4cccs4)nn3-c3ccccc3)CC2)c1 | - | 13µM | 0 | 7.4µM
Oc1cccc2ccc[n+](CC(O)Cn3c4ccccc4c4ccccc43)c12 (stereo not drawn) | 0 | ? | 0 | 1µM
N#CCSc1ccc(S(=O)(=O)N2CCOCC2)cn1 | - | - | 0 | -
SMILES | NS1 function inh | Pf growth 96h | SARS PLP yeast | Pf growth 48h
COc1cc2cc(CN(Cc3cccs3)C(=S)Nc3ccccc3)c(=O)[nH]c2cc1OC | 0 | 0 | 0 | 12µM
COc1ccccc1N1CCN(C(c2cc3cc(C)ccc3[nH]c2=O)c2nnnn2C2CCCC2)CC1 (stereo not drawn) | 0 | 0 | 0 | ?
COc1cccc(CNC(=O)c2ccccc2SCC(=O)N2CCCC2)c1 | - | 0 | 0 | 0
CC1CN(C(=O)/C=C/c2ccccc2Cl)CC(C)O1 (stereo not drawn) | 0 | 0 | 0 | 0
COc1ccccc1NC(=O)Nc1nc(CC(=O)NC2CCCC2)cs1 | - | ? | 0 | ?
C=CCn1c(=O)c(C(=O)NCc2ccc3c(c2)OCO3)c(O)c2cc(OC)c(OC)cc21 | 0 | 0 | 0 | 0
CN1CCc2cccc3c2[C@@H]1Cc1ccc(O)c(O)c1-3 | 0 | 2.6µM | 0 | 2.6µM
CCOc1ccc(CN2CCCC(CO)(Cc3ccc(F)cc3)C2)cc1 (stereo not drawn) | 0 | ? | 0 | 0
COC(=O)c1ccccc1Nc1ccccc1 | 0 | 0 | 0 | 0
O=C(CCc1nnc(CCC2CCCCC2)o1)NCc1ccon1 | 0 | ? | 0 | 0
COc1ccccc1NC(=O)C(Sc1ccccc1)c1ccccc1 (stereo not drawn) | 0 | ? | 0 | ?
NC1=NC(=O)/C(=C/c2ccccc2OS(=O)(=O)c2ccccc2)S1 | 0 | 0 | 0 | 10.4µM
O=C(Cn1cnc2c(nnn2Cc2ccccc2)c1=O)N1CCCc2ccccc21 | 0 | 12µM | 0 | ?
Cc1cc(C)cc(NC(=O)CCn2ccnc2)c1 | 0 | 0 | 0 | 0
CN(Cc1cn(C)nc1-c1cccc(Cl)c1)CC1CCCCO1 (stereo not drawn) | 0 | 10µM | 0 | 0
COc1ccccc1NS(=O)(=O)c1cccc(C(=O)N/N=C/c2ccc3c(c2)OCCO3)c1 | 0 | 0 | 0 | 0
COc1ccc(NC(=S)/N=C(\N)Nc2nc(C)c3ccc(C)cc3n2)cc1 | ? | 0 | 0 | 12µM
O=C1c2ccccc2-c2cc([N+](=O)[O-])c([N+](=O)[O-])cc21 | 0 | - | - | -
O=C(Cn1c(=O)c2cccn2c2ccccc21)NCCc1ccccc1 | 0 | ? | 0 | 0
COc1cc(CCN2C(=O)N[C@@H](c3cccc(C(F)(F)F)c3)C(C(C)=O)=C2C)cc(OC)c1OC | 0 | 10µM | 0 | 13µM
COc1cccc(C(=O)NCCCNC(=O)c2ccccn2)c1 | 0 | 4.7µM | 0 | 0
COc1cc(Nc2cc(C)nc3ncnn23)cc(OC)c1 | 0 | 0 | 0 | 8.3µM
CCn1cc(/C=C(\NC(=O)c2ccccc2F)C(=O)NCCCn2ccnc2)c2ccccc21 | 0 | ? | 0 | 0
Cc1nn(CC(=O)NCc2cccnc2)c(C)c1[N+](=O)[O-] | 0 | 0 | 0 | 0
Nc1c2c(nc3c1CCC3)CCCC2 | - | 3.8µM | 0 | 4.8µM
SMILES | NS1 function inh | Pf growth 96h | SARS PLP yeast | Pf growth 48h
COc1ccc(NC(=O)C2CCN(S(=O)(=O)c3ccc4c(c3)CC(C)N4C(C)=O)CC2)c(OC)c1 (stereo not drawn) | 0 | ? | 0 | ?
CN1CCN(CCCN2c3ccccc3Sc3ccc(Cl)cc32)CC1 | 0 | 9.3µM | 0 | 9.3µM
COc1cc(OC)cc(C(=O)NC(c2ccccc2)c2ccccc2)c1 | 0 | 11.7µM | ? | ?
Cc1ccc(C(C(=O)NC2CCCCC2)N(Cc2ccco2)C(=O)C2COc3ccccc3O2)o1 (stereo not drawn) | 0 | - | 0 | 7.38µM
CC(=O)NNC(=O)CCn1nnc(-c2ccc(Cl)cc2)n1 | 0 | 0 | 0 | 0
Cc1c(/C=N/NC(=O)CNc2ccccc2)c2ccccn2c1C(=O)c1ccccc1 | ? | 2.94µM | 0 | 2.08µM
C[N+]1(C)CC2=Cc3ccccc3CC2C1 (stereo not drawn) | 0 | 0 | 0 | ?
